40 sequences from the supplement of paper PMC6555819 can be followed below.

The test deals with VDR:RXRa (NR concentration 270 nM, RXRa partner concentration 90 nM). The test is described as follows: PBM binding z-score (relative to random genomic background probes); higher = stronger binding; sequences stand for … in GC…GCGATTGACAGCGTAGAATGAAGG
Here is the method:
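Protein-binding microarray (Agilent 4x180K custom design, double-stranded 60-nt probes: 5' GC cap, 34-nt variable region, 24-nt constant primer region; full probe sequence given). Purified or IVT nuclear receptor:RXRα heterodimers (3:1 NR:RXRα, mostly 270:90 nM) or homodimers were incubated for 1 h in PBS with 2% milk and no ligand, then detected with Alexa488 antibodies. Fluorescence from o1-orientation probes (~5 replicates averaged) was converted to z-scores against 500 random hg19 background probes. Variable regions are seed direct-repeat (DR0–DR5) sites, all their single-nucleotide variants and half-site ablations.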
For the sequence CCTCGGAGGACAGAAGGTAAGAGCTGTCCGCTTT, the PBM binding z-score is -0.622.
With TCGACTAGGTTAGGGGCATTCAGAATGGCGTCGA the figure was 0.465; with TCATATAGGTACAGGTGAAAGTCGAACGATATGA, 0.846.
With TGTCAAAGTTCAAAGGTATCGTAAGTATCCACAC the figure was 4.75; with CCTTACGGGTCACGAGGTTATAGGACGACGAGCG, 4.9.
With CGTCCAAGGTCAAGGTCATTGAAAGAGACTCGAA the figure was 5.37.
TCTTGTAGATCAACGGTTAAGAAAGCCGAAGCCT came in with a PBM binding z-score of 0.234.
Regarding TAGCCTAGGTCATGGGCCGGTATACCACGCGAAC, the PBM binding z-score is 2.18.
With CGAACTAGGTCATCCAGGACAGTGAATACATTGA the figure was 4.73; with GCTCGGAGGACAAGGCCAGAGCTTTGTCCGTAGA, -1.03; with TAGCCTAGGTCAGAGCGGGCCAGTATACGCTATA, 0.36.
TTACCAAGGGGAAGGTCGTTGATCCCTCTGTAGA gave a PBM binding z-score of 0.561.
With CCAGACAGGTGGAAGGTAACTCAGTCTGGTACGC the figure was -0.365; with CCACGGAGGACAGAAGGTCAGAGCTGTCCGCTTT, 0.979; with CTACCAAGGTGAACAATGTCGTTGATTACTATTC, 1.37.
For AGAACGAGGGCAATGAGTTGATAGGACGGGTGGC, the PBM binding z-score is 5.22.
For CATACAGGGTCAGCTAGCCCAGAGTAGGGACGGC, the PBM binding z-score turned out to be 2.52.
GCTTACGGGTCAAAGGTTATAGCTTGAATAGAAT displayed a PBM binding z-score of 5.25.
With ACTATTAGTTGACTTAGGGCAACCCATACGACGC the figure was 0.512; with CCTCGGACGACAACAGGAGGTCAGAGCTGCCAGA, 1.52.
The sequence CCTAGGTGGTCAGGAGGTCACACACCGGATATGA showed a PBM binding z-score of 3.76.
Consider GCTTGTAGATCAAGGTTAATAAAGACTAAGCTAA, for which the PBM binding z-score was -0.00898.
With TCTGTTAGGTCAACGATGGTCAGCTAATCTGCTA the figure was 2.46; with CGTCAAGGTTCAACTAAGGTAACGTAAAGCACGC, 3.94.
As to TCTATTAGTTGATTAGGGGAACCGAAACAGCGGA, the PBM binding z-score was 0.739.
Turning to CATACAGGGTCAGCTAGGCCAGTGTAGGGACGGC, the PBM binding z-score is 3.86.
With CGCCAAAGTTCAAGGTAACGTAACAGAAAGCAGC the figure was 3.76; with CCTTACGGGTCACTGACAGGTTAGAGCATTTGGA, 3.33; with ATCGAAAGGTCGAAGGTGAGTTTACCCACCCGAA, 4.33.
Turning to TTACCAAGGTGAGCTGAGGTTGTTGATCCAACTC, the PBM binding z-score amounted to 0.678.
With TCTCGGAGGACACGAAAGGTCGGAGCTCGACATC the figure was 1.08; with CGAACGAGGGGATGAGTTGATAGCAAATGCCGAT, -0.189; with AGAGACAGGTGAGTGAAGGTAACTCAGCTGGACG, -0.141.
In turn, TAGCCTAGGTCAGTTCGGGCCAGTATACGCTATA returned a PBM binding z-score of 0.785.
With ATATGTAGGTTAGCTGGGGTCATTCTGACTAGGC the figure was 6.29.
With CCTGCTAGGTCAATGGTCAGCTACAGCAGCTCGC the figure was 0.991.
Consider TCATATAGGTAAAAGGTGATAGTCGGTGTGGTAA, for which the PBM binding z-score was 1.13.
The sequence TCGAGCAGGCCAGAGGGTCACTCAAGAGGTACGG came in with a PBM binding z-score of 1.48.
With CCAGACAGGTGAGAAGGTAGCTCAGCCTCGATTA the figure was -0.387; with TCATATAGGTAAAAGGTGACAGTCGGTGTGGTAA, 1.35.
